Results: PubChem BioAssay AID743314 (Broad Institute, 2014)
Potency and affinity values are given separately. Records with an inconclusive call do not appear. Activity calls are given as the source filed them.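 Rule for the calls: active = fitted half-maximal concentration no higher than twice the top tested dose, in every repeat run; inconclusive = repeat runs disagree, poor fit, or flat partial inhibition; inactive = the rest.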

Target: Endoplasmic reticulum aminopeptidase 1 (Homo sapiens) (UniProt Q9NZ08)
Sequence (Q9NZ08 whole entry, looked up): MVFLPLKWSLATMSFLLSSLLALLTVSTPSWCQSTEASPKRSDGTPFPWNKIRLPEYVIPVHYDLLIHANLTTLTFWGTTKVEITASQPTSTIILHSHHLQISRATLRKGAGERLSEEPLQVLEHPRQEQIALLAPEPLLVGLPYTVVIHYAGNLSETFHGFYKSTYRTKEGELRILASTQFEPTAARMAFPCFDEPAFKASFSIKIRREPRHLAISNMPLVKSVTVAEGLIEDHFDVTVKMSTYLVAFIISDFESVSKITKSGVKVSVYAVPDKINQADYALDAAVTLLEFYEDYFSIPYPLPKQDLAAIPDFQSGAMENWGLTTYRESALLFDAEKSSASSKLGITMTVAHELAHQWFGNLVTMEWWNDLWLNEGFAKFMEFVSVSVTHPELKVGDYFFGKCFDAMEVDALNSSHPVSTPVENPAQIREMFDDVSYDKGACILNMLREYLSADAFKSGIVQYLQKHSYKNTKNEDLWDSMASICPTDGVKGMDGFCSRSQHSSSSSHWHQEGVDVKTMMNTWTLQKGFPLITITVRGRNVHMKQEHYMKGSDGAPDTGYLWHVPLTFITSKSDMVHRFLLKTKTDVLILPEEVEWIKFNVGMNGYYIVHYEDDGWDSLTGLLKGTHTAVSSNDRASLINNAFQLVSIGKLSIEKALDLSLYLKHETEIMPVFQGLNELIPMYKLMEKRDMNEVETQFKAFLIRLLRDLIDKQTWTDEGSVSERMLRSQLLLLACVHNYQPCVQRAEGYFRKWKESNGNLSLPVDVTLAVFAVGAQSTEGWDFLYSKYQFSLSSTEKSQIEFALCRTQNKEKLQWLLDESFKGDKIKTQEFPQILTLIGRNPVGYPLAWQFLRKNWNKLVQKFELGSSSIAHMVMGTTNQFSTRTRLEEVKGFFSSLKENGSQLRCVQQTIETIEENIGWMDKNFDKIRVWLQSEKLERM
Test: ERAP1 aminopeptidase inhibitors, dose response, biochemical, cherry-pick, set 2, plate reader (AID 743314)
Conditions: Recombinant ERAP1, Leu-AMC fluorescence, 60 min; series mostly up to 11 µM

outcome, inactive:
CC(=O)NC(CC(=O)NCCOc1ccccc1F)c1ccccc1 (stereo not drawn)
COc1ccc(NC(=O)Nc2cccc3c2O[C@H](CN(C)Cc2ccc(C(=O)O)cc2)[C@H](C)CN([C@@H](C)CO)C3=O)cc1
O=C(c1ccccc1)N1CC(=O)N2[C@H](CO)[C@@H](c3ccc(-c4ccccc4)cc3)[C@H]2C1
O=C(C[C@@H]1CC[C@@H]2[C@H](COC[C@@H](O)CN2C(=O)Cc2ccccc2)O1)NC1CCC1
O=S(=O)(Nc1cccc(-c2cn3c(n2)SCC3)c1)c1ccccc1
CC(=O)N1CC[C@@H]2[C@@H](CO)N(C)c3ccc(-c4ccc(C#N)cc4)cc3[C@@H]21
O=C(CC1CC1)N1[C@H](CO)[C@@H](c2ccccc2)C12CN(Cc1cc(F)ccc1F)C2
Cc1ccc(S(=O)(=O)N(C)C[C@@H]2Oc3ccc(NC(=O)c4ccncc4)cc3C(=O)N([C@H](C)CO)C[C@H]2C)cc1
COc1ccc(CN(C)C[C@H]2Oc3c(NC(=O)NC4CCCCC4)cccc3C(=O)N([C@H](C)CO)C[C@@H]2C)cc1
Cc1cc(Br)ccc1NC(=O)CN(C)C(=O)Cn1c(=O)cnc2ccccc21
COc1ccc(S(=O)(=O)N(C)C[C@H]2Oc3ccc(N(C)C)cc3CC(=O)N([C@H](C)CO)C[C@H]2C)cc1
COc1ccc(CN(C)C[C@H]2OCCCC[C@H](C)Oc3ccc(NS(=O)(=O)c4cccs4)cc3C(=O)N([C@@H](C)CO)C[C@@H]2C)cc1
CN(C(=O)CSc1nnc(C(F)(F)F)n1C)c1c(N)n(Cc2ccccc2)c(=O)[nH]c1=O
COc1ccc(-c2cc(=O)oc3cc(OC(C)C(=O)NC(Cc4c[nH]c5ccc(O)cc45)C(=O)O)ccc23)cc1 (stereo not drawn)
COc1ccc(NC(=O)N[C@@H]2CC[C@@H](CCn3cc(-c4ccc(F)cc4)nn3)O[C@H]2CO)cc1
C[C@@H]1CCCCO[C@H](CN(C)C)[C@@H](C)CN([C@@H](C)CO)C(=O)c2cc(NS(=O)(=O)c3ccc(Cl)cc3)ccc2O1
O=C(C[C@H]1CC[C@@H](NC(=O)Cc2ccccn2)[C@@H](CO)O1)NCCCN1CCOCC1
COc1ccc(CN(C)C[C@H]2OCCCC[C@@H](C)Oc3ccc(NS(=O)(=O)c4cccs4)cc3C(=O)N([C@@H](C)CO)C[C@@H]2C)cc1
Cn1c(=O)[nH]c(=O)c2c1[nH]c(=S)n2Cc1ccccc1
Cc1cc(S(=O)(=O)c2cc3ccc(O)c(C)c3oc2=O)ccc1F
C=CCn1nnnc1SCC(=O)Nc1cccc(C(F)(F)F)c1
Cc1noc(C)c1NC(=O)N(C)C[C@@H]1Oc2c(NC(=O)Nc3ccc(F)cc3)cccc2C(=O)N([C@@H](C)CO)C[C@@H]1C
COC(=O)[C@H]1[C@H](CO)[C@H]2Cn3c(ccc(C4=CCCC4)c3=O)[C@H]2N1C(=O)C1CC1
CCOC(=O)c1[nH]c2ccc(Br)cc2c1NC(=O)CCN1CCOCC1
Cc1noc(C)c1NC(=O)N(C)C[C@@H]1Oc2c(NC(=O)Nc3ccccc3)cccc2C(=O)N([C@H](C)CO)C[C@@H]1C
COc1ccc2c3c([nH]c2c1)[C@@H](CO)N(Cc1ccccc1)CC31CN(C)C1
COc1ccc2c3c(n(C)c2c1)[C@@H](CO)N(C)CC31CN(C(=O)c2cccnc2)C1
COc1ccccc1-c1cc(-c2ccccc2)nc(SCC(=O)O)c1C#N
CC(C)NC(=O)N[C@@H]1CC[C@@H](CCNS(=O)(=O)c2ccc(Cl)cc2)O[C@@H]1CO
O=C(O)[C@@H]1[C@@H](CO)[C@@H]2Cn3c(ccc(/C=C/c4ccccc4)c3=O)[C@@H]2N1Cc1ccc2c(c1)OCO2
COc1ccc(CN(C)C[C@@H]2OCCCC[C@H](C)Oc3ccc(NS(=O)(=O)c4cccs4)cc3C(=O)N([C@@H](C)CO)C[C@H]2C)cc1
CCOc1ccc(OCCCC(=O)N2CCN(S(=O)(=O)c3ccc(Cl)cc3)CC2)cc1
COc1ccc2c3c([nH]c2c1)[C@H](CO)N(S(=O)(=O)c1cn(C)cn1)CC31CCN(CC2CCCCC2)CC1
Cn1c(CCC(=O)Nc2cc(S(C)(=O)=O)ccc2Cl)nc2cc(S(=O)(=O)N3CCOCC3)ccc21
CN1[C@H](C(=O)N2CCCCC2)[C@@H](CO)[C@@H]2Cn3c(ccc(/C=C/c4ccccc4)c3=O)[C@@H]21
O=C(CNC(=O)OCc1ccccc1)Nc1ccc(F)cc1
CCCC#Cc1ccc2c(c1)O[C@H](CN(C)Cc1ccncc1)[C@@H](C)CN([C@H](C)CO)S2(=O)=O
O=C(Nc1ccc(C(F)(F)F)cc1)N1[C@@H]2CNC[C@H]1C2c1ccc(-c2ccncc2)cc1 (stereo partly drawn)
